Results as given in PubChem BioAssay AID1159580 (chemical genetic matrix, 2015).
Where “and” joins values, the source holds several entries; their conditions need not be identical. Identical values can stand only once. Among all 5,500 compounds or so, about 2,000 (36%) were called active. Not shown: some 18% with an inconclusive outcome. Rule as the data show it: active = normalized growth mostly below about 0.91 (no sharp cut-off); inconclusive = no clear call, values can overlap the other calls; inactive = mostly above about 0.92. The list shows a part of the results.

Test: chemical genetic growth profiling, strain panel (AID 1159580);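 also: tested at 20 µM; growth read once vehicle control cultures reached saturation at 30 °C; 1 = growth at the plate median or of vehicle wells; lower values mean less growth of the strain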
Details: S. cerevisiae deletion strains, growth OD

Measured: normalized growth

Nc1nc(N)c2nc(-c3ccccc3)c(N)nc2n1
inactive: locus YAL013W, strain DEP1, hits give low values 1 | locus YAL021C, strain ccr4, hits give low values 1.01 | locus YAL026C, strain drs2, hits give low values 1.01 | locus YAL030W, strain snc1, hits give low values 0.998 | locus YAL040C, strain CLN3, hits give low values 0.986 | locus YBL061C, strain skt5, hits give low values 1 | locus YBR009C, strain hhf1, hits give low values 0.969 | locus YBR021W, strain FUR4, hits give low values 1.01 | locus YBR023C, strain chs3, hits give low values 0.997 | locus YBR171W, strain sec66, hits give low values 1.01 | locus YBR229C, strain ROT2, hits give low values 1 | locus YBR231C, strain swc5, hits give low values 1 | locus YBR279W, strain paf1, hits give low values 0.994 | locus YCL011C, strain gbp2, hits give low values 0.992 | locus YCL016C, strain dcc1, hits give low values 0.999 | locus YCL029C, strain bik1, hits give low values 1.01 | locus YCL061C, strain MRC1 (second series), hits give low values 0.989 | locus YCL061C, strain MRC1, hits give low values 1.01 | locus YCL069W, strain vba3, hits give low values 1 | locus YCR088W, strain abp1, hits give low values 0.992 | locus YDL005C, strain med2, hits give low values 1.01 | locus YDL035C, strain GPR1, hits give low values 1.01 | locus YDL040C, strain nat1, hits give low values 1.01 | locus YDL074C, strain BRE1, hits give low values 0.973 | locus YDL101C, strain DUN1, hits give low values 1.01 | locus YDL134C, strain PPH21, hits give low values 1 | locus YDL185W, strain tfp1, hits give low values 1.01 | locus YDL192W, strain arf1, hits give low values 1.01 | locus YDR001C, strain nth1, hits give low values 1.02 | locus YDR069C, strain doa4, hits give low values 1 | locus YDR101C, strain arx1, hits give low values 0.999 | locus YDR137W, strain rgp1, hits give low values 1 | locus YDR150W, strain NUM1, hits give low values 0.987 and 0.981 | locus YDR159W, strain sac3, hits give low values 0.951 | locus YDR162C, strain NBP2, hits give low values 1.01 | locus YDR195W, strain ref2 1 | locus YDR297W, strain sur2, hits give low values 1 | locus YDR318W, strain mcm21, hits give low values 1 | locus YDR334W, strain swr1, hits give low values 1 | locus YDR335W, strain msn5, hits give low values 1 | locus YDR363W, strain ESC2, hits give low values 1 | locus YDR388W, hits give low values 1.01 | locus YDR392W, strain spt3, hits give low values 0.946 | locus YDR502C, strain sam2, hits give low values 1 | locus YEL003W, strain gim4, hits give low values 1.01 | locus YEL037C, strain rad23, hits give low values 0.997 | locus YEL061C, strain CIN8 (second series), hits give low values 1 | locus YEL061C, strain CIN8, hits give low values 1 | locus YER002W, strain NOP16, hits give low values 1 | locus YER015W, strain faa2, hits give low values 0.993 | locus YER016W, strain bim1, hits give low values 0.966 | locus YER110C, hits give low values 1.01 | locus YER111C, strain swi4, hits give low values 1.01 | locus YER155C, strain BEM2 (second series), hits give low values 0.957 | locus YER155C, strain BEM2, hits give low values 1.01 | locus YER167W, strain BCK2, hits give low values 1.01 | locus YFR010W, strain ubp6, hits give low values 1.02 | locus YGL078C, strain dbp3, hits give low values 1.01 | locus YGL086W, strain mad1, hits give low values 1 | locus YGL167C, strain pmr1, hits give low values 1.01 | locus YGL173C, strain kem1, hits give low values 1 | locus YGL227W, strain vid30, hits give low values 1.01 | locus YGL240W, strain doc1, hits give low values 1 | locus YGL248W, strain PDE1, hits give low values 0.999 | locus YGL253W, strain hxk2, hits give low values 0.99 | locus YGR078C, strain PAC10, hits give low values 0.996 and 0.977 | locus YGR135W, strain pre9, hits give low values 1.01 | locus YGR229C, strain SMI1, hits give low values 1.02 | locus YGR252W, strain gcn5, hits give low values 0.939 | locus YHR013C, strain ard1, hits give low values 0.978 | locus YHR027C, strain rpn1, hits give low values 1 | locus YHR030C, strain SLT2, hits give low values 0.999 and 0.991 | locus YHR079C, strain IRE1 (second series), hits give low values 1.02 | locus YHR079C, strain IRE1, hits give low values 0.975 | locus YHR094C, strain hxt1, hits give low values 1 | locus YHR129C, strain ARP1, hits give low values 0.993 | locus YHR142W, strain chs7, hits give low values 0.996 | locus YHR200W, strain rpn10, hits give low values 1.01 | locus YIL066C, strain RNR3, hits give low values 1 | locus YIL073C, strain SPO22, hits give low values 1.05 | locus YIL125W, strain kgd1, hits give low values 1.01 | locus YIR030C, strain dcg1, hits give low values 1.01 | locus YJL092W, strain hpr5, hits give low values 1.01 | locus YJL095W, strain BCK1 (second series), hits give low values 1.01 | locus YJL095W, strain BCK1, hits give low values 0.988 | locus YJL115W, strain asf1, hits give low values 1 | locus YJL129C, strain trk1, hits give low values 0.993 | locus YJL134W, strain LCB3, hits give low values 1 | locus YJL154C, strain vps35, hits give low values 0.992 | locus YJL164C, strain tpk1, hits give low values 0.981 | locus YJL166W, strain qcr8, hits give low values 1.02 | locus YJL168C, strain set2, hits give low values 1.01 | locus YJL187C, strain SWE1 (second series), hits give low values 1 | locus YJR043C, strain POL32, hits give low values 0.994 | locus YJR066W, strain TOR1, hits give low values 0.938
